A350 autofl = A350 region autofluorescence | max dye-equivalent concentration, M | Compound autofluorescence, 340/450 nm, Alexa 350 dye-equivalents; hits give high values | hit rate 11% among 59,000; in the data active = max dye-equivalent concentration above about 10 nM; inconclusive = mostly about 1.1 nM to 9.6 nM
4MU fluor = compound fluoresces in the 4-MU spectral region; AID 589; compound autofluorescence, 340/450 nm, 4-MU equivalents; hits give high values; hit rate 11% among 59,000; max dye-equivalent concentration, M; in the data active = max dye-equivalent concentration above about 10 nM; inconclusive = mostly about 1.1 nM to 9.6 nM
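Compounds in 100 mM Tris, pH 8.0, sat 15 min at room temperature before fluorescence was read at 340 nm excitation/450 nm emission; a per-plate six-point 4-MU standard curve converted signals to dye-equivalent concentration at each compound concentration.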
CRE-bla Fsk = CRE-bla signaling modulation under forskolin stimulation; CHO CRE-bla reporter (cAMP response element driving beta-lactamase), forskolin EC10, beta-lactamase ratio; Potency, µM (series often up to 38.2 µM), inactives show top-dose activity change, negative = inhibition, most hits filed as activators; hit rate 2.5% among 71,000; AID 662; active = well fitted activation curve with a large enough effect in the signal ratio, with a control signal flat, not every such curve was filed as active; inconclusive = small, poorly fitted or top-dose-only effect, or effect the other way, or a change in a side signal; the % refers to the signal ratio; also: potency is read from the fitted curve at half-maximal effect; % of control where 0% means no effect
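qHTS titration format; CRE-bla CHO reporter; stimulus EC10 NKH 477, a water-soluble forskolin. Read: CCF4 460/530 nm ratio. Potency expressed as AC50 for activators or inhibitors.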
HSD17B inhib = blocks hydroxysteroid 17-beta dehydrogenase activity. AID 893. Potency, µM (doses to about 57.1 µM), without a hit: at the highest dose activity change, negative = inhibition, hits mostly inhibitors. hit rate 7.6% among 75,000. recombinant HSD17B10, NADH fluorescence kinetic;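 also: the protocol describes HADH2 (HSD17B10) and not the HSD17B4 of the title; potency is read from the fitted curve at half-maximal effect; % is scaled to controls: 0 for no effect and ±100 for the full control effect; nearly all actives have a fitted effect of over 70% in size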
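Activity followed as NADH fluorescence increase (ex 360, em 450 nm) every 30 seconds for 4 min, using final 90 uM beta-hydroxybutyryl CoA and 1 mM NAD+. Recombinant His-tagged enzyme, 20 nM, pH 9.0 Tris buffer, 15 min compound preincubation.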
HADH2 inhib = blocks human hydroxyacyl-CoA dehydrogenase type II; Q99714; recombinant HADH2, NADH fluorescence, beta-hydroxybutyryl-CoA; Potency, µM (top dose mostly 57.1 µM), inactives show at the highest dose activity change, negative = inhibition, actives largely listed as inhibitors; hit rate 3.4% among 73,000; AID 886; also: potency is read from the fitted curve at half-maximal effect; % is scaled to controls: 0 for no effect and ±100 for the full control effect; nearly all actives have a fitted effect of over 60% in size
Target sequence (Q99714 whole entry, looked up, one chain of several): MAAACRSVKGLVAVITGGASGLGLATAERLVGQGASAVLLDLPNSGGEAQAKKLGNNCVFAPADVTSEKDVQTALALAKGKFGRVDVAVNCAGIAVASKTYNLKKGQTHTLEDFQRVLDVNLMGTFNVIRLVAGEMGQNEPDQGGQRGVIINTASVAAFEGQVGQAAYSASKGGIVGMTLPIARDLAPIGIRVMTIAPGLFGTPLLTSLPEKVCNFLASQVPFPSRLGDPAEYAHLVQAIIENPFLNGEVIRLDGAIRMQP
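E. coli-expressed His-tagged HADH2 tested at 20 nM in alkaline Tris buffer (pH 9.0); oxidation of 90 uM beta-hydroxybutyryl-CoA with 1 mM NAD+ tracked fluorimetrically for 4 min.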
AID923 = qHTS Assay for Allosteric/Competitive Inhibitors of Caspase-1: Spectroscopic Profiling in AFC Spectral Region; compound fluorescence, AFC spectral region (405/520 nm); Potency, µM (series often up to 57.5 µM), for the others: at the highest dose fluorescence increase, actives largely listed as activators; hit rate 1.1% among 75,000; also: potency is read from the fitted curve at half-maximal effect; 0% is about no effect
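Titrations up to 57 uM read every 20 sec for 3 min (405/520 nm) with 50 nM caspase 1 and 5 uM Ac-WEHD-AFC, pH 7.5 HEPES buffer. Fluorescence-vs-time intercept gave baseline, scaled against on-plate AFC standard.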
Starred values were filed as active, the others as inactive; i = inactive; ? = inconclusive; . = no result given; [ ] = another dose, or the depositor's remark. A selection: hits, their analogues and other compounds. The true share with any hit is near 14%. Unless noted, calls follow the shape of the dose curve; as a rule, active = well fitted curve in the direction sought with a large enough effect; inconclusive = small, poorly fitted or top-dose-only effect, or another doubt; inactive = no such curve, though single readings can be large; an effect the other way counts as inactive or inconclusive.

SMILES	A350 autofl	4MU fluor	CRE-bla Fsk	HSD17B inhib	HADH2 inhib	AID923
CCCCNS(=O)(=O)c1ccc2nc(SCC(=O)c3ccc(C#N)cc3)[nH]c2c1	i	i	?	-21.4%	-23.1%	3.1%
COc1cc2nc(N3CCN(C(=O)C4CCCO4)CC3)nc(N)c2cc1OC (stereo not drawn)	2.12e-06M*	1.54e-06M*	8.0%	31.6µM*	104.7%	-0.3%
Cn1ccnc1SCC(=O)Nc1sccc1C#N	6.44e-08M*	5.09e-08M*	-11.5%	?	-15.9%	1.4%
CCCc1[nH]nc2c1C(c1ccc(OCCN3CCOCC3)c(OC)c1)C(C#N)=C(N)O2 (stereo not drawn)	i	i	-7.2%	7.8%	-3.3%	0.3%
N[C@H](Cc1cc(I)c(Oc2ccc(O)c(I)c2)c(I)c1)C(=O)O	i	i	-4.5%[17.1 µM]	-23.6%[25.6 µM]	-26.0%[25.6 µM]	-1.3%[25.7 µM]
COc1cccc2sc(Nc3nc(-c4ccccn4)cs3)nc12	?	?	-28.3%	-25.4%	-15.7%	1.7%
O=CN(Cc1ccco1)C1(C(=O)NC2CCCCC2)CCCCC1	1.89e-08M*	1.71e-08M*	?	10.6%	3.8%	0.2%
O=C(Cc1c[nH]c2ccccc12)NCc1ccc2c(c1)OCO2	i	i	?	8.1%	-13.3%	-1.9%
CCCCN(CC)CCCNC(=O)c1cc2c(=O)n(C)c3ccccc3c2n1C	.	.	12.2%	25.1µM*	2.7%	-0.4%
CCCOc1ccc2oc(=O)c3c(c2c1)CCCN3C(=O)CN1CCN(c2ncccn2)CC1	5.7e-08M*	5.05e-08M*	19.8%	-25.0%	-0.8%	-0.5%
Cc1ccc(C)c(C(=O)CC2(O)C(=O)N(C)c3ccccc32)c1 (stereo not drawn)	.	.	?	-1.6%	5.5%[11.4 µM]	1.3%
O=C(CCc1nc(-c2ccccc2)no1)NCc1ccco1	i	i	-7.3%	-2.0%	-22.6%	1.1%
COCCn1cc(C(=O)c2ccccc2OCC(=O)Nc2cc(C)on2)cc(C#N)c1=O	?	1.35e-08M*	?	-23.9%	7.6%	4.9%
Cn1c(C(=O)NCCN2CCCCCC2)cc2c(=O)n(C)c3ccccc3c21	.	.	?	31.6µM*	?	0.0%
CC(C)NC(=O)N1CC[C@@]2(CCCN(C(=O)c3csnn3)C2)C1	i	i	3.8%	2.0%	-2.9%	0.3%
CN(C)c1cccc(C(=O)OCC(=O)NCC2CCCO2)c1 (stereo not drawn)	i	i	0.6%	13.7%	2.6%	0.2%
Nc1nonc1-n1nnc(C(=O)O)c1-c1cccs1	i	i	2.2%	1.8%	15.5%	2.4%
O=C(CCCCC(=O)N1CCN(c2ccccc2)CC1)N1CCN(c2ccccc2)CC1	.	.	?	13.2%	0.5%[11.4 µM]	-0.4%
CCOc1ccccc1N1CC(O)=C(c2nc3ccccc3s2)C1=N	i	i	-6.6%	?	?	-0.4%
CC(C)=CCNc1ncnc2c1c(C#N)cn2[C@H]1O[C@@H](CO)[C@@H](O)[C@@H]1O	i	i	1.6%[7.6 µM]	2.8%[11.4 µM]	-6.3%[11.4 µM]	-0.7%[11.5 µM]
CCOC(=O)c1[nH]c2ccc(F)cc2c1NC(=O)CN1CCN(C/C=C/c2ccccc2)CC1	i	i	?	15.8µM*	10.4%	-1.2%
CCSc1nc2cc(OC)c(OC)cc2c(=O)n1CC	i	i	10µM*	2.6%	5.9%	0.6%
Cc1cc(-c2ccccc2)nc2[n+]1CCN2C	2.72e-07M*	2.02e-07M*	?	?	6.3%	11.8%
CC1=C(C(=O)OCCOc2ccccc2)C(c2ccc(C)o2)C2=C(CC(C)(C)CC2=O)N1 (stereo not drawn)	.	.	19.6%	?	39.6%	6.0%
OCC(O)C(O)C(O)C(O)C(O)CO (stereo not drawn)	.	.	.	-7.1%	.	-1.3%
CC1CN(S(=O)(=O)c2cccc(-c3cn4cccnc4n3)c2)CC(C)O1 (stereo not drawn)	2.61e-06M*	1.92e-06M*	-6.1%	7.94µM*	12.6µM*	1.4%
COc1cc(-c2noc(CCCC(=O)NCc3ccco3)n2)cc(OC)c1OC	1.28e-08M*	?	?	-7.4%	15.2%	-1.0%
COc1ccccc1CNC(=O)c1cc2c(=O)n(C)c3ccccc3c2n1C	.	.	?	-1.4%	7.8%	-0.2%

Screens as filed in PubChem.
